From the supplement of paper PMC6555819

How the values were obtained:
Experiment in all cases: PBM binding z-score (relative to random genomic background probes); higher = stronger binding; sequences stand for … in GC…GCGATTGACAGCGTAGAATGAAGG
[1] = tested on: RARb homodimer (NR concentration 270 nM)
Procedure, shortened: (§1)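 On custom Agilent 4×180K arrays, double-stranded probes with 34-nt variable regions carried direct-repeat seeds, single-nucleotide variants, half-site ablations or random human genomic background. Ligand-free nuclear receptor dimers were applied for 1 h, and binding was read with antibodies against each partner (one per run). Binding z-scores come from regression-normalized fluorescence, with the random background probes as reference.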

[2] = tested on: RARg:RXRa (NR concentration 270 nM, RXRa partner concentration 90 nM)
Procedure, shortened: as §1

[3] = tested on: RARg homodimer (NR concentration 270 nM)
Procedure, shortened: as §1

[4] = tested on: RXRa DBDmut IVT, anti-RXR (DBD mutation: RXRa K156A/R161A, NR concentration 90 nM)
Procedure, shortened: as §1

[5] = tested on: RXRa homodimer (NR concentration 180 nM)
Procedure, shortened: as §1

[6] = tested on: THRa:RXRa (NR concentration 90 nM, RXRa partner concentration 90 nM)
Procedure, shortened: as §1

[7] = tested on: THRa homodimer (NR concentration 90 nM)
Procedure, shortened: as §1

[8] = tested on: VDR homodimer (NR concentration 270 nM)
Procedure, shortened: as §1

Sequence	PBM binding z-score [1]	PBM binding z-score [2]	PBM binding z-score [3]	PBM binding z-score [4]	PBM binding z-score [5]	PBM binding z-score [6]	PBM binding z-score [7]	PBM binding z-score [8]
CCTATTAGTTGACCATTAGGGCAACCGAAGCTCG	1.68	0.667	0.891	0.456	0.374	0.945	0.78	0.844
ACTATTAGTTGATACGAGGGCAACCGATAGGTTG	1.59	1.03	0.921	1.04	0.536	2.55	0.673	0.979
ATCTGTAGGTTAAGGGTCATTCAGGTTGGTTCGC	4.02	5.03	3.89	2.02	6.57	3.69	2.07	4.28
GCTTTCGGGTCAAAGGTTATAGCATGAATAGAAT	3.37	7.01	5.04	2.52	9.55	4.61	2.14	2.16
ACAGACAGGTGATGAAGGTAACTCGGGCTATCAT	0.556	0.166	0.396	-0.159	0.351	0.765	0.0589	-0.217
TCGAGTAGGTTAGTCGGGGCATACAGCCAACATA	0.452	0.28	0.255	0.235	0.45	1.02	-0.188	-0.0779
CGTCAAAGTTCAAGGTATCGTAACAGAAAGCAGC	3.49	4.96	5.95	4.18	3.95	1.94	-0.0941	3.17
